Source: PubChem (Johns Hopkins Ion Channel Center)
KCNQ2 pot: enhances the rat KCNQ2 potassium channel; O88943; CHO-K1 KCNQ2, FluxOR thallium flux fluorescence; stronger effect = higher value; B-score at 10 µM; 0.54% of 310,000 active; AID 2239;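 active = fluorescence ratio B-score at least 3 SD of library B-scores, with initial fluorescence B-score within 3 of them, cut at about 5.3 in these data; same plate scores as AID 2156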;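 note: B-score of peak minus minimum over baseline fluorescence ratio after K+ and Tl+ stimulus; positive B-score means potentiation of KCNQ2 with more thallium influx and brighter signal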
Target sequence (O88943 whole entry, looked up): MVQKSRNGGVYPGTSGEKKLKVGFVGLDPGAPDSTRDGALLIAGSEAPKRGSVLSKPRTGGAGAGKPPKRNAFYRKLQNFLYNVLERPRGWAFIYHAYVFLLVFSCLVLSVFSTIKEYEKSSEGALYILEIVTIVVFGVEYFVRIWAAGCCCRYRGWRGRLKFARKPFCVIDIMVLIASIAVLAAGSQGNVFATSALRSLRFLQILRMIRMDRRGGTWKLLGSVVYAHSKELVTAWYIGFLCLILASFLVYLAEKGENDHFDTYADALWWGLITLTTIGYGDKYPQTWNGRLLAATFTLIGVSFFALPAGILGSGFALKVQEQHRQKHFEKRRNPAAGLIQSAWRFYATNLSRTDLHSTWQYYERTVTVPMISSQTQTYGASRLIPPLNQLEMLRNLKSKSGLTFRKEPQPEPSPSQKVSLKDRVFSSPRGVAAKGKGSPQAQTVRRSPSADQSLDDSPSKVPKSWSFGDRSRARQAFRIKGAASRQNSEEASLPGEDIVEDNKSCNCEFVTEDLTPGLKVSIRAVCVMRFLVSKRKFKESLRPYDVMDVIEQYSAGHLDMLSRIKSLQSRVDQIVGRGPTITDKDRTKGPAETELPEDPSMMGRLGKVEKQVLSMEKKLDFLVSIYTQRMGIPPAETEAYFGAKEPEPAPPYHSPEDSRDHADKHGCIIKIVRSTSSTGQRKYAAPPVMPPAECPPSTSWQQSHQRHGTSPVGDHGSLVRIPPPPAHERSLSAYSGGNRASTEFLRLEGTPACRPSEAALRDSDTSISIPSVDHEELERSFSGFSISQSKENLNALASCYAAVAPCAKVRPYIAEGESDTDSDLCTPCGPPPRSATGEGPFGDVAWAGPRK
KCNQ2 inh: KCNQ2 (rat) channel inhibition; O88943; CHO-K1 KCNQ2, FluxOR thallium flux, 20 min; stronger effect = lower value; B-score at 10 µM; 1.1% of 310,000 active; AID 2156;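 active = fluorescence ratio B-score at most minus 3 library SDs, with starting brightness B-score within 2 library SDs, cut at about -5.5 in these data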
Active calls of the source: *; i = inactive; . = no result shown. This is a sample that favours compounds with a hit; in the whole collection about 1.6% have one here.

SMILES	KCNQ2 pot	KCNQ2 inh
COc1ccc(N=C2S/C(=C\c3ccc(C)o3)C(=O)N2CC(C)C)cc1	-6.1	-6.1*
Cc1ccc(C(=O)N[C@@H](C)CN2C3=NC[C@H](C(C)C)N3C[C@H]2Cc2ccc(O)cc2)cc1Br	.	i
Cc1ccc(C)c(C(=O)NC(C)c2ccc(-n3ccnc3)cc2)c1 (stereo not drawn)	0.2	i
CC(C)Oc1ccc(CNC(=O)CCC(=O)N2CCSc3ccccc32)cc1	1.1	i
NC(=O)c1ccccc1NC(=O)CC12CC3CC(CC(Br)(C3)C1)C2	1.1	i
O=C(C1=C[C@@H](c2csc3ccccc23)C[C@@H](OCc2ccc(CO)cc2)O1)N1CCN(Cc2ccccc2)CC1	-6.2	-6.2*
O=C(NC(=S)Nc1cccc2cc(O)ccc12)c1ccccc1Br	.	i
CC(C)(C)C(=O)NC(=S)NNC(=O)c1sc2ccccc2c1Cl	12	i
O=C(COc1ccc2c3c(c(=O)oc2c1)CCC3)Nc1ccc(CN2CCOCC2)cc1	1.2	i
O=C1ON=C(c2ccccc2)/C1=C\c1ccco1	.	i
c1ccc(SCCCCNC2CCCC2)cc1	1.2	i
Cc1ccn(C)c(=N)c1	0.99	i
Cc1cccc(N2CCN(C(=O)c3ccc4c(c3)c(C)c(C)n4C)CC2C)c1 (stereo not drawn)	-6.1	-6.1*
COCCN=C1N[C@@H](c2ccccc2)C(C(=O)OC)=C(C)N1Cc1ccccc1	.	i
O=S(=O)(c1ccc(Cl)cc1)N1CCCC1c1nc(-c2cccc(Cl)c2)no1 (stereo not drawn)	-5.9	-5.9*
S=c1[nH]nc(-c2cccc(Cl)c2)n1CCN1CCCCC1	0.2	i
COC(=O)C1CN(C(=O)COc2ccc(Cl)cc2C)c2ccccc2O1 (stereo not drawn)	-7	-7*
CCCc1nc2nc(C)c(NS(=O)(=O)c3ccc(C4CCCCC4)cc3)c(=O)n2[nH]1	1.1	i
CC1(CCC(=O)N2CCCC(N3CCN(c4cccc(C(F)(F)F)c4)CC3)C2)CC1 (stereo not drawn)	.	i
COc1ccc(/C(N)=N/OC(=O)Cc2cccs2)cc1	-7	-7*
Cc1cc(C)cc(C(=O)O/N=C(\N)c2ccc(Br)cc2)c1	-6.8	-6.8*
O=C(Nc1ccc(Oc2ccc(NC(=O)c3ccco3)c(NC(=O)c3ccco3)c2)cc1)c1ccco1	0.23	i
CCN(CC)C(=S)SCC(=O)NC12CC3CC(CC(C3)C1)C2	8.8*	i
CCOC(=O)c1c(C)[nH]c(C(=O)NCc2ccco2)c1C	.	i
Cc1ccc(S(=O)(=O)Nc2c(C)n(C)n(-c3ccccc3)c2=O)cc1C(=O)OCC(=O)N1CCCC(C)C1 (stereo not drawn)	1	i
SMILES	KCNQ2 pot	KCNQ2 inh
O=C(CC1SC(=Nc2ccccc2)N(CCc2ccccn2)C1=O)Nc1ccc(F)cc1 (stereo not drawn)	0.03	i
N/C(CC1CC1(Cl)Cl)=N\OC(=O)c1ccccc1 (stereo not drawn)	-8.6	-8.6*
COc1ccc(CCNC(=O)CCCN2C(=O)C(c3ccccc3)Oc3cccnc32)cc1OC (stereo not drawn)	.	i
CCOC(=O)CSc1nnc(CNc2cccc(Cl)c2)n1-c1ccccc1	-6.4	-6.4*
Cc1noc(NS(=O)(=O)c2ccc(NC(=O)c3nn(-c4ccccc4)ccc3=O)cc2)c1C	.	i
CC1CN(CC(=O)NN=C(c2ccccc2)c2ccccc2)CC(C)O1 (stereo not drawn)	0.82	i
OCCN1CCN(CCCN2c3ccccc3Sc3ccc(Cl)cc32)CC1	.	i
CCOC(=O)c1sc2nc(CC(=O)OC)nc(NCc3ccco3)c2c1C	1.5	i
N#Cc1ccc(COC(=O)c2ccc(N3CCCC3)c([N+](=O)[O-])c2)cc1	-6.8	-6.8*
O=C1c2ccccc2C(=O)N1/N=C/c1ccc(O)c(O)c1	0.1	i
C/C(=N\NC(=O)CN(c1ccc(Oc2ccccc2)cc1)S(C)(=O)=O)C(C)(C)C	0.09	i
COc1cc2c(cc1OC)CN(S(C)(=O)=O)CC2	2.1	i
C=C1SC(=Nc2ccccc2Cl)N(C(=O)c2sc3ccccc3c2Cl)C1(C)C	-5.8	-5.8*
O=C(Nc1nc2c(s1)CCc1ccccc1-2)c1cccs1	0.02	i
Cc1cccc(C)c1-n1c(C)nn(CC#N)c1=O	.	i
Cc1cc(Br)ccc1NC(=O)CN(C)C(=O)c1cc([N+](=O)[O-])ccc1N1CCOCC1	-6.5	-6.5*
OC(CNCc1ccccc1)COc1ccccc1 (stereo not drawn)	.	i
Clc1ccc(-c2nc(NCCCN3CCOCC3)c3ccccc3n2)cc1	-7.9	-7.9*
CC(C)CCN1CC(=O)N2Cc3[nH]c4ccccc4c3C[C@H]2C1=O	-7.2	-7.2*
COC(=O)c1sccc1NC(=O)CNC(=O)c1ccccc1	2.3	i
CCOc1c(Cl)cc(CNCC(C)C)cc1OC	0.97	i
CN(CC(=O)Nc1c(Cl)cccc1Cl)C(=O)c1cc(-c2cccs2)nn1-c1ccccc1	.	i
C=CCn1c(SCc2ccc3c(c2)OCO3)nc2scc(-c3ccco3)c2c1=O	-6.1	-6.1*
O=C(NCCNC(=O)c1ccccn1)c1ccc(-c2ccccc2)cc1	1.2	i
Cc1ccc(-n2cc(-c3ccccc3)c3c(N4CCOCC4)ncnc32)cc1	.	i
SMILES	KCNQ2 pot	KCNQ2 inh
Cn1nc(C(F)(F)F)c(/C=N/OC(=O)c2ccccc2)c1Sc1ccc(Cl)cc1	-5.7	-5.7*
C#Cc1ccc([C@@H]2C=C(C(=O)N3CCOCC3)O[C@H](OCC)[C@H]2CCCO)cc1	1.1	i
CC(C)CC(NS(=O)(=O)OCC(Cl)(Cl)Cl)c1ccccc1 (stereo not drawn)	.	i
O=C(NC1CCCC1)C(=O)N(c1ccccc1F)C(C(=O)NCC1CCCO1)c1cccs1 (stereo not drawn)	0.31	i
CCN(CC)C1CCN(C(=O)c2ccc3nc(Cc4ccc(OC)cc4)oc3c2)C1 (stereo not drawn)	1.3	i
CCCCSCCCNC(=O)Nc1ccc(C)c(C)c1	8.7*	i
C/C(=C\C(=O)c1sccc1Cl)N(C)C	.	i
O=C(C1=C[C@H](c2ccc(Br)cc2)C[C@H](OCCCCO)O1)N1CCN(Cc2ccccc2)CC1	.	i
CN(CC(=O)Nc1cc(Cl)cc(Cl)c1)Cc1cccs1	-5.6	-5.6*
N#Cc1ccccc1NC(=O)CSC1=Nc2ccccc2C2CC=NN12 (stereo not drawn)	.	i
COc1ccccc1C1(CC(=O)O)CCOC(C(C)C)C1 (stereo not drawn)	.	i
COc1ccc(CN2CCN(Cc3cccc(Oc4ccccc4)c3)CC2)c(OC)c1OC	-7.5	-7.5*
COc1ccc2c(c1)C=C([C@@H]1C[C@H]3CN(c4ccccc4)C(=O)[C@]34CCCN14)CO2	.	i
CCOC(=O)C1CCCN(C(=S)Nc2cc(C)cc(C)c2)C1 (stereo not drawn)	.	i
COc1cc([N+](=O)[O-])cc2cc(C(=O)N3CCCC3)c(=O)oc12	.	i
CCC(C)N(C(=O)CSc1nnc(-c2ccco2)n1C)C1CCS(=O)(=O)C1 (stereo not drawn)	0.12	i
Cc1ccc(-c2cc(C(F)F)n3ncc(C(=O)N4CCN(c5ccccn5)CC4)c3n2)cc1	-5.7	-5.7*
COc1ccccc1NC(=O)CNC(=O)c1ccc(Br)o1	2.2	i
COc1ccccc1NC(=O)C1CC(C(C)C)OC1=O (stereo not drawn)	0.34	i
